{"source": "PubChem BioAssay (NCI)", "note": "The panel holds about 79,000 compounds, 15% with a hit somewhere; the sample as a whole holds those more often. Unmarked numbers belong to inactive results. Calls of active or inactive are those of the source. Rule as the data show it: active = growth inhibition above about 70%; inactive = the rest.", "data": [{"experiment": "NCI Yeast Anticancer Drug Screen. Data for the mlh1 rad18 strain (AID 175)", "settings": "S. cerevisiae mlh1 rad18 strain growth inhibition; at 50.0 µM; stronger effect = higher value", "how_it_was_run": "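Test agents were incubated with a yeast strain of defined genotype (DNA damage repair defect). Inhibition of growth was derived by comparison with vehicle-exposed cultures.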", "values": [{"smiles": "Oc1ccccc1C=NCCN=Cc1ccccc1O.[Cu]", "growth inhibition": "-7.7%"}, {"smiles": "CC(NC1=NCCO1)c1ccsc1", "note": "(stereo not given)", "growth inhibition": "-24.1%"}, {"smiles": "Oc1cccc(/C=N\\NC(=S)NC2CN3CCC2CC3)c1", "note": "(stereo not given)", "growth inhibition": "-12.8%"}, {"smiles": "COc1ccc2c(c1)C1(C=N2)CCN(C(C)=O)CC1", "growth inhibition": "-24.8%"}, {"smiles": "Nc1ccc(Cl)cc1.Nc1ccc(Cl)cc1.Nc1ccc(Cl)cc1.O=C([O-])C(=O)[O-].O=C([O-])C(=O)[O-].[H+].[Ru+5]", "growth inhibition": "34.5%"}, {"smiles": "CC1=CC(=O)C2=C(C)C[C@H](O)[C@@H]3[C@H](OC(=O)[C@H]3C)[C@@H]12", "growth inhibition": "8.85%"}, {"smiles": "C1=C(c2ccccc2)CCN(C2(c3ccccc3)CCCCC2)C1", "growth inhibition": "9.35%"}, {"smiles": "Nc1noc(N)n1", "growth inhibition": "-28.4%"}, {"smiles": "O=[As](O)(O)Cc1ccccc1", "growth inhibition": "-22.8%"}, {"smiles": "Cn1c(=O)oc(=O)c2ccccc21", "growth inhibition": "6.85%"}, {"smiles": "CN1CN(c2ccccc2)C2(CCN(Cc3csc4ccccc34)CC2)C1=O", "growth inhibition": "-20.1%"}, {"smiles": "CC1=CC23C(COC(=O)C24CO4)C(C(=O)O)=CC3C1C", "note": "(stereo not given)", "growth inhibition": "-5.7%"}, {"smiles": "Oc1ccccc1C=NC1CCCCC1N=Cc1ccccc1O.[Ni]", "note": "(stereo not given)", "growth inhibition": "-10.4%"}, {"smiles": "CCC(=O)[O-].CCC(=O)[O-].N.N.N.N.[Co+3].[O-][Cl+3]([O-])([O-])[O-]", "growth inhibition": "-12.2%"}, {"smiles": "CN(C)CCCN1CCCCC1", "growth inhibition": "-8%"}, {"smiles": "CCCCOC(=O)c1ccccc1C(=O)OCc1ccccc1", "growth inhibition": "-5.25%"}, {"smiles": "O=C(COc1ccc(Cl)cc1)Nc1ccc(Cl)cc1C(=O)c1ccccc1", "growth inhibition": "-18.4%"}, {"smiles": "CN(C(=O)CCl)c1ccccc1", "growth inhibition": "26.9%"}, {"smiles": "Cc1ccc(S(N)(=O)=O)cc1", "note": "(tested in a mixture with another compound)", "growth inhibition": "13%"}, {"smiles": "O=C(CC(O)C(Cl)(Cl)Cl)CC(O)C(Cl)(Cl)Cl", "note": "(stereo not given)", "growth inhibition": "13.4%"}, {"smiles": "CCCCCCCC(N)CC(=O)O", "note": "(stereo not given)", "growth inhibition": "-8.05%"}, {"smiles": "N#CC(C#N)C1CN2CCC1CC2", "note": "(stereo not given)", "growth inhibition": "-26.6%"}, {"smiles": "Clc1ccc(C(c2ccc(Cl)cc2)c2ccccn2)cc1", "growth inhibition": "98.4% (active)"}, {"smiles": "CC(C)=CC1C(C(=O)OCc2cc3c(cc2Cl)OCO3)C1(C)C", "note": "(stereo not given)", "growth inhibition": "-3.9%"}, {"smiles": "N#CC(C#N)=Cc1ccc(C=C(C#N)C#N)cc1", "growth inhibition": "-8.75%"}, {"smiles": "CCOC(=S)S.[Ag]", "growth inhibition": "14.4%"}, {"smiles": "C/C=C/C(=O)O", "growth inhibition": "-9.75%"}, {"smiles": "Nc1ccc(Sc2ccc(N)cc2)cc1", "growth inhibition": "23.1%"}, {"smiles": "CC(C)NC(=O)N1C2C3CCC(C)(OC3(C)C)C21", "note": "(stereo not given)", "growth inhibition": "-12.2%"}, {"smiles": "NC(=O)Cc1ccccc1", "growth inhibition": "24.9%"}, {"smiles": "COC(=O)C1=CCCN(C)C1", "growth inhibition": "3.7%"}, {"smiles": "CCOC(=O)/C(=C\\c1ccc(N(C)C)cc1)[Se]c1ccccc1", "growth inhibition": "56.4%"}, {"smiles": "Cc1cc(F)ccc1[As](=O)(O)O", "growth inhibition": "3.25%"}, {"smiles": "CC(=O)Nc1ccc([As](=O)(O)O)cc1[N+](=O)[O-]", "growth inhibition": "15.5%"}, {"smiles": "O=C1CC=C2C3CC4N(CCC45c4ccccc4N1C25)C/C3=C\\CO", "note": "(stereo not given)", "growth inhibition": "-38%"}, {"smiles": "OCCC[n+]1cccc2ccccc21", "growth inhibition": "-1.7%"}, {"smiles": "CN(N)/N=N/c1nc[nH]c1[N+](=O)[O-]", "growth inhibition": "-3.4%"}, {"smiles": "C[C@H](O)CCC(=O)c1ccoc1", "growth inhibition": "-14.1%"}, {"smiles": "O=C1OC(Br)c2ccccc21", "note": "(stereo not given)", "growth inhibition": "-7.65%"}, {"smiles": "COc1ccc2nc3c4ccccc4scc-3c2c1", "growth inhibition": "99.3% (active)"}]}]}
